This is an account of results in PubChem BioAssay (Tox21).

“And” between values parts separate entries of the source, which are not always exact repeats. Equal entries are not always repeated. Results filed as inconclusive are left out. Some structures have more than one record in an assay (separate samples or runs), and their calls can disagree. The source made the active and inactive calls. Unless noted, calls come from the whole dose curve.

The nature of experiment [1]: Nuclear factor erythroid 2-related factor 2/antioxidant responsive element (Nrf2/ARE) small molecule agonists: qHTS cell viability counter screen in human keratinocytes (AID 1919968; active = well fitted curve in the direction sought with a large enough effect in the repeat runs; an effect the other way counts as inactive or inconclusive; note: nearly all actives have a fitted effect of over 55% in size). In a few lines:
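Viability counter-screen: KeratinoSens reporter cells, DMSO-delivered compounds, 23 h at 37 C, CellTiter-Fluor fluorescence.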
For orientation: Quantitative high-throughput screening tests each substance at several concentrations.

A short description of experiment [2]: Nuclear factor erythroid 2-related factor 2/antioxidant responsive element (Nrf2/ARE) small molecule agonists: luciferase reporter gene qHTS assay in human keratinocytes (AID 1919969). Note: nearly all actives have a fitted effect of over 35% in size. Note: potency is the fitted concentration of half-maximal effect.
For experiment [3], the target named is Gonadotropin-releasing hormone receptor (Homo sapiens) (UniProt P30968). The experiment in a line: Human gonadotropin-releasing hormone receptor (GnRHR) small molecule agonists, calcium flux assay in GnRHR-HEK293 cells (AID 1920063). Note: nearly all actives have a fitted effect of over 35% in size. The essentials: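 Tox21-format agonist screen using human GnRHR-expressing HEK293 cells and a fluorescent calcium dye; kinetic 3-min fluorescence reading after compound addition, 15-point concentration series run in triplicate.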
Gonadotropin-releasing hormone receptor (Homo sapiens), sequence (P30968 whole entry, looked up): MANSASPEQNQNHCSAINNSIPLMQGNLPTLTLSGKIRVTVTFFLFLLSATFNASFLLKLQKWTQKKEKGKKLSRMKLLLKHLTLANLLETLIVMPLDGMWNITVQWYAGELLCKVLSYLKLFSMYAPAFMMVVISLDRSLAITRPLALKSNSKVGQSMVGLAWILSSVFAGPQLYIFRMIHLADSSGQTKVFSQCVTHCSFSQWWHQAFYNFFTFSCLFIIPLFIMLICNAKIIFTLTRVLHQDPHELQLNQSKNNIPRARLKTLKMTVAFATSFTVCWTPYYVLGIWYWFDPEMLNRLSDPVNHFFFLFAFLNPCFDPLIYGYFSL

For experiment [4], the target named is KiSS-1 receptor (Homo sapiens) (UniProt Q969F8). The experiment in a line: Human kisspeptin (KISS1R) small molecule agonists, calcium flux assay in KISS1R-HEK293 cells (AID 1920064; active = well fitted curve in the direction sought with a large enough effect in the repeat runs; an effect the other way counts as inactive or inconclusive). The essentials:
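Intracellular calcium mobilization in KISS1R-HEK293 cells was recorded by fluorescence (Ex/Em 480/540) for 3 min following compound addition to cells pre-loaded 1 h with calcium dye.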
In general terms: Calcium flux is commonly read through the fluorescence of an indicator in the cells.

Experiment [5] is described as follows: G protein-coupled receptor (GPCR) small molecule agonists, calcium flux assay: HEK293 wild type cell line counter screen (AID 1920065). The essentials: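 In this agonist-mode screen, ATP is the positive control and DMSO the vehicle. Cells grow 18 h before a 1 h dye incubation at 37 C; signal is taken at Ex/Em 480/540 over 3 min.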
Experiment [6] can be described thus: p53 small molecule agonists, cell-based qHTS assay with human liver microsomes (AID 1963577). The essentials: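 Compounds act here after metabolic activation: human liver microsomes and NADPH, both at 0.5 mg/mL final, were co-added to p53RE-bla cells. Incubation ran 16 h at 37 C, followed by LiveBLAzer detection.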
A short description of experiment [7]: p53 small molecule agonists, cell-based qHTS assay with rat liver microsomes (AID 1963578). In a few lines: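 Read-out is beta-lactamase reporter fluorescence (LiveBLAzer, 2 h, room temperature, dark) in p53RE-bla cells treated 16 h at 37 C with compound, rat liver microsomes and NADPH, both 0.5 mg/mL final.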
Experiment [8] can be described thus: p53 small molecule agonists, cell-based qHTS assay with human liver microsomes: qHTS cell viability counter screen (AID 1963579). Note: nearly all actives have a fitted effect of over 45% in size. Note: potency is the fitted concentration of half-maximal effect. In a few lines:
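Cells carrying the p53 response-element beta-lactamase reporter are treated for 16 h at 37 C with test compounds in the presence of human liver microsomes and NADPH (both 0.5 mg/mL final); ATP-based CellTiter-Glo luminescence then reports viability.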

The nature of experiment [9]: p53 small molecule agonists, cell-based qHTS assay with rat liver microsomes: qHTS cell viability counter screen (AID 1963580). Note: nearly all actives have a fitted effect of over 45% in size. In a few lines: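 Intracellular ATP, by CellTiter-Glo luminescence, defines viability. HCT-116 p53RE-bla cells, 4,000 per well, were compound-treated in the presence of rat liver microsomes and NADPH for 16 h at 37 C.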
The nature of experiment [10]: p53 small molecule agonists, cell-based qHTS assay: qHTS cell viability counter screen (AID 1963581). Note: nearly all actives have a fitted effect of over 45% in size. The essentials: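 Compounds are pinned onto HCT-116 p53RE-bla cells and left 16 h at 37 C. Following the reporter FRET read, ATP is quantified by CellTiter-Glo luminescence after 30 min at room temperature.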
Experiment [11] in a line: p53 small molecule agonists, cell-based qHTS assay (AID 1963582; active = well fitted activation curve with a large enough effect in the signal ratio in the repeat runs, not every such curve was filed as active; the % refers to the signal ratio). In a few lines:
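Agonist activity was scored from beta-lactamase FRET fluorescence in p53RE-bla cells treated 16 h at 37 C with compounds in DMSO, substrate incubation being 2 h at room temperature.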

Experiment [12] has as its target 5-hydroxytryptamine receptor 2A (Homo sapiens) (UniProt P28223). The experiment can be described thus: 5-hydroxytryptamine receptor 2A (HTR2A) small molecule antagonists, cell-based qHTS assay (AID 1963586). Note: nearly all actives have a fitted effect of over 45% in size. The essentials:
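Antagonist-mode intracellular calcium assay: DOI (4 nM) added after 5 min compound pre-incubation at room temperature to dye-loaded HTR2A-CHO cells. Fluorescence followed for 3 min, sampled every second.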

The target is the same in experiment [13]. The experiment can be described thus: 5-hydroxytryptamine receptor 2A (HTR2A) small molecule agonists, cell-based qHTS assay (AID 1963587). Note: nearly all actives have a fitted effect of over 30% in size. The essentials:
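Kinetic calcium-flux fluorescence (2 min, 1 sec intervals) after compound addition in agonist mode. HTR2A-CHO cells were cultured 18 h, then dye-loaded 1 h at 37 C.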

The target of experiment [14] is Muscarinic acetylcholine receptor M1 (Homo sapiens) (UniProt P11229). The experiment in a line: Cholinergic receptor muscarinic 1 (CHRM1) small molecule antagonists, cell-based qHTS assay (AID 1963588). Note: nearly all actives have a fitted effect of over 40% in size. In a few lines:
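CHRM1-CHO calcium-flux assay, antagonist mode. Cells were seeded 18 h, dye-loaded 1 h at 37 C and given compound for 5 min at RT, then acetylcholine was added at 50nM. FDSS fluorescence was read 3 min; 15 concentrations, three runs.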

Experiment [15] has the same target. The experiment in a line: Cholinergic receptor muscarinic 1 (CHRM1) small molecule agonists, cell-based qHTS assay (AID 1963589). Note: nearly all actives have a fitted effect of over 35% in size. In a few lines:
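Stable CHRM1-CHO cells (human receptor) were incubated 18 h, dye-loaded for 1 h at 37 C and exposed to test compounds for agonist activity, with calcium-dependent fluorescence followed kinetically.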

Experiment [16] is described as follows: cAMP Responsive Elements (CRE) small molecule agonists, cell-based qHTS assay (AID 1963590). The essentials:
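FRET-based beta-lactamase readout (LiveBLAzer B/G, 2 h RT) quantified CRE activation in HEK 293T CRE-bla cells after 3 h treatment with DMSO-dissolved compounds.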

The nature of experiment [17]: cAMP Responsive Elements (CRE) small molecule antagonists, cell-based qHTS assay (AID 1963591; active = well fitted inhibition curve with a large enough effect in the signal ratio in the repeat runs, not every such curve was filed as active; the % refers to the signal ratio). The essentials:
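qHTS in CRE-bla HEK 293T cells: compound in DMSO, then 0.25 uM NKH477 (final), 3 h at 37 °C/5% CO2; beta-lactamase FRET read-out after 2 h substrate incubation.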

Experiment [18] deals with Beta-2 adrenergic receptor (Homo sapiens) (UniProt P07550). The experiment can be described thus: Adrenergic beta2 receptor (ADRB2) small molecule antagonists, cell-based qHTS assay (AID 1963592). Note: series mostly up to about 92 µM; nearly all actives have a fitted effect of over 50% in size. The essentials:
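Cells (CHO, stable ADRB2 overexpression) incubated 18-20hr at 37C; compounds added from DMSO; agonist mix (1nM isoproterenol, 100uM IBMX, 25uM Ro-20-1724) added; 0.5hr RT; d2-cAMP and anti-cAMP-cryptate added; 1hr RT; 665/615 nm read.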

For experiment [19], the target named is D(2) dopamine receptor (Homo sapiens) (UniProt P14416). The experiment can be described thus: Dopamine D2 receptor (DRD2) small molecule agonists, cell-based qHTS assay (AID 1963594). Note: nearly all actives have a fitted effect of over 35% in size. The essentials:
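cAMP accumulation in DRD2-HEK293 cells measured by HTRF after 1 h detection; compounds added 10 min before NKH477 (200nM […]) forskolin-analogue stimulation, 30 min at room temperature, with Ro20-1724 present at 0.1 mM final.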

Experiment [20] shares this target. The experiment can be described thus: Dopamine D2 receptor (DRD2) small molecule antagonists, cell-based qHTS assay (AID 1963595; active = well fitted inhibition curve with a large enough effect in the signal ratio in the repeat runs, with a control signal flat; the % refers to the signal ratio). The essentials:
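Antagonism was scored as restored cAMP in HEK293-DRD2 cells. These cells were stimulated with 200 nM NKH477 and 12 nM quinpirole for 30 min at room temperature, in the presence of 0.1 mM Ro20-1724.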

Beta-2 adrenergic receptor (Homo sapiens), sequence (P07550 whole entry, looked up): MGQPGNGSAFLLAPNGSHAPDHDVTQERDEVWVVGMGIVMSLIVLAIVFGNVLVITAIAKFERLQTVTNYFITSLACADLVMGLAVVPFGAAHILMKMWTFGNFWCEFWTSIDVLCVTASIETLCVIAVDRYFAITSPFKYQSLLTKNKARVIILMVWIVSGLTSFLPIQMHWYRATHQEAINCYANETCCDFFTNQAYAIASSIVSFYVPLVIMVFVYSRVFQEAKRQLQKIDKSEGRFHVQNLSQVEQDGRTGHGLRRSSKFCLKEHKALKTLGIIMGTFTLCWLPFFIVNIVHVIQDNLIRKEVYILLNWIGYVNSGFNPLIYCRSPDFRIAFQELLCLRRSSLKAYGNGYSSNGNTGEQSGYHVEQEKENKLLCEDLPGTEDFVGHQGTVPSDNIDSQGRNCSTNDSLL
5-hydroxytryptamine receptor 2A (Homo sapiens), sequence (P28223 whole entry, looked up): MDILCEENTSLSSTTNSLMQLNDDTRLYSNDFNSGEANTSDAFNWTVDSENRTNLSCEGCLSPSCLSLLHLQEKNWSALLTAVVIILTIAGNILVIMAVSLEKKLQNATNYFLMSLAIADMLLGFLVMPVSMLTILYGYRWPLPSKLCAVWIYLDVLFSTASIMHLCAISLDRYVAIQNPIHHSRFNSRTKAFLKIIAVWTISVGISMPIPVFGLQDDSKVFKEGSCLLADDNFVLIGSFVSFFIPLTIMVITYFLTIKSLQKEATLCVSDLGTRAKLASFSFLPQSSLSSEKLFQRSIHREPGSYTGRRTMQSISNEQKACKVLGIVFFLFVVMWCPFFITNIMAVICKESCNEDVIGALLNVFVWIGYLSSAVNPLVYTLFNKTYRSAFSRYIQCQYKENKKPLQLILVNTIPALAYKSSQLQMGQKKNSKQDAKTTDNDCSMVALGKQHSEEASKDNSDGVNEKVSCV
D(2) dopamine receptor (Homo sapiens), sequence (P14416 whole entry, looked up): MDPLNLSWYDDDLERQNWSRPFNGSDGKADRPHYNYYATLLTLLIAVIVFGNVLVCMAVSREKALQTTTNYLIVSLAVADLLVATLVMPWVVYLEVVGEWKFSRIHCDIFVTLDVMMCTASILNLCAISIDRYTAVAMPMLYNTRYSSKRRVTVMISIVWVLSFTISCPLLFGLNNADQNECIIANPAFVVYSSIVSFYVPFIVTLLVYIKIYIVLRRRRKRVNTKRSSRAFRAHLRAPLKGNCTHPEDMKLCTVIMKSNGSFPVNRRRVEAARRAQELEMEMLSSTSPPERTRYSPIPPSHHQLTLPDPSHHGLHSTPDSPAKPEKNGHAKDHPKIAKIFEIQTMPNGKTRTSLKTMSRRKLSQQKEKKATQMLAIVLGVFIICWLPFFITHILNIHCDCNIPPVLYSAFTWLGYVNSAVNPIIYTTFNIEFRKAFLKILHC
Muscarinic acetylcholine receptor M1 (Homo sapiens), sequence (P11229 whole entry, looked up): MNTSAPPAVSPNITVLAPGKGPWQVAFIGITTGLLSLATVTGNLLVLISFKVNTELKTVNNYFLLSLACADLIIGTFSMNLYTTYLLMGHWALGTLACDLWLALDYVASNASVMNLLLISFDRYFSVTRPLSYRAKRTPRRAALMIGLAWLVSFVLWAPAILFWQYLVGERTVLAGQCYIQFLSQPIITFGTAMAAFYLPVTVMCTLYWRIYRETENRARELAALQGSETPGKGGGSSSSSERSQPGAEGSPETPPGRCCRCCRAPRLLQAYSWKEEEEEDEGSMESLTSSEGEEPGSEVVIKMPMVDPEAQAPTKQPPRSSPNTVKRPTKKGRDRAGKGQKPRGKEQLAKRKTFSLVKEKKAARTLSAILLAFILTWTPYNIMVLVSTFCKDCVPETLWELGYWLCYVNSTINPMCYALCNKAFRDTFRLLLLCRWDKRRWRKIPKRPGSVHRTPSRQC
KiSS-1 receptor (Homo sapiens), sequence (Q969F8 whole entry, looked up): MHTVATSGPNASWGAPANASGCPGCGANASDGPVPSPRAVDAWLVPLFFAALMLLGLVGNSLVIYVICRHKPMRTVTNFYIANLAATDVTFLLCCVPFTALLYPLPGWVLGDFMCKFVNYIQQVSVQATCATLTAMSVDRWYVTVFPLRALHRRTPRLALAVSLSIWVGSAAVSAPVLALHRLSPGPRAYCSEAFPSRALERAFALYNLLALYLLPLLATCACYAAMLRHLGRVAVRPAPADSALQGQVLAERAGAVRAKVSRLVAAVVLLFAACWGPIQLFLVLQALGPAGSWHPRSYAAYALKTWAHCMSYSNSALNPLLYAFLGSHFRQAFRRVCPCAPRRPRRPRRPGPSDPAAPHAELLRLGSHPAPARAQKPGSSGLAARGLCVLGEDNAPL

On to `FC(F)(F)c1ccc(Cl)c(Cl)c1`, for which the Potency result in experiment [1], in experiment [2], in [3], in experiment [4], in experiment [5] and in [6] was “inactive” throughout. Moreover, the Potency result in experiment [7], in experiment [8], in experiment [9], in [10], in experiment [11] and in experiment [12] was “inactive” in each case. Besides, the Potency result in experiment [13], in experiment [14], in experiment [15], in [16], in experiment [17] and in [18] was “inactive” each time. Besides, the Potency result in experiment [19] and in experiment [20] was “inactive” in each case.
As to `Nc1ccc(Cl)cc1Cl`, the Potency entry in [1], in experiment [2], in experiment [3], in experiment [4], in experiment [5] and in [6] was “inactive” each time. Moreover, the Potency entry in [7], in [8], in [9], in [10], in experiment [11] and in [12] was “inactive” in each case. For the same compound, the Potency result in experiment [13], in experiment [14], in experiment [15], in experiment [16], in [17] and in experiment [18] was “inactive” in each case. In addition, the Potency result in experiment [19] and in experiment [20] was “inactive” throughout.
For `CCCCCCCCOc1ccc(C(=O)c2ccccc2)c(O)c1`, the Potency result in experiment [1], in experiment [2], in experiment [3], in [4], in experiment [5] and in experiment [6] was “inactive” throughout. The Potency result in experiment [7], in experiment [8], in experiment [9], in [10], in [11] and in [12] was “inactive” in each case. Besides, the Potency entry in [13], in experiment [14], in experiment [15], in [16], in experiment [17] and in experiment [18] was “inactive” in each case. Also, the Potency result in [19] and in experiment [20] was “inactive” in each case.
As to `C[Si](O[Si](C)(C)C)O[Si](C)(C)C`, the Potency entry in experiment [1], in experiment [2], in experiment [3], in experiment [4], in experiment [5] and in experiment [6] was “inactive” throughout. The Potency entry in experiment [7], in experiment [8], in [9], in experiment [10], in experiment [11] and in experiment [12] was “inactive” each time. Also, the Potency result in [13], in experiment [14], in [15], in experiment [16], in [17] and in experiment [18] was “inactive” in each case. Besides, the Potency result in [19] and in [20] was “inactive” in each case.
Consider `CCCCC1(COC(=O)CCC(=O)O)C(=O)N(c2ccccc2)N(c2ccccc2)C1=O`, for which the Potency entry in experiment [1], in [2], in experiment [3], in [4], in experiment [5] and in experiment [6] was “inactive” in each case. The Potency result in experiment [7], in experiment [8], in experiment [9], in [10], in experiment [11] and in experiment [12] was “inactive” in each case. The Potency result in experiment [13], in experiment [14], in experiment [15], in [16], in [17] and in experiment [18] was “inactive” in each case. Further, the Potency result in experiment [19] and in experiment [20] was “inactive” each time.
`CCCCC/C=C\C/C=C\CCCCCCCC(=O)OC`: the Potency entry in experiment [1], in [3], in [4], in experiment [5], in experiment [6] and in experiment [7] was “inactive” throughout. In addition, the Potency entry in [9], in [10], in [11], in experiment [12], in experiment [13] and in experiment [14] was “inactive” throughout. The Potency result in experiment [15], in experiment [16], in experiment [17], in experiment [18], in experiment [19] and in experiment [20] was “inactive” in each case. Also, the Potency in experiment [2] is 27 µM (active) and 68.6 µM (active); in experiment [8], “inactive and 51.3 µM (active)”.
For the compound `CC1COC(=O)O1` (stereo not given), the Potency entry in experiment [1], in [2], in experiment [3], in experiment [4], in experiment [5] and in experiment [6] was “inactive” each time. Further, the Potency result in experiment [7], in experiment [8], in experiment [9], in experiment [10], in experiment [11] and in experiment [12] was “inactive” each time. In addition, the Potency result in experiment [13], in experiment [14], in experiment [15], in experiment [16], in experiment [17] and in [18] was “inactive” throughout. In addition, the Potency result in experiment [19] and in [20] was “inactive” in each case.
